PubChem BioAssay (NCATS)
Records with an inconclusive call do not appear. Entries that show only a call come without a potency. Activity calls are given as the source filed them. Calls come from the whole dose curve; as a rule, active = well fitted cell-killing curve with a large enough effect; inconclusive = small, poorly fitted or top-dose-only effect; inactive = flat fitted curve, though single readings scatter.

Assay: Cell Viability - LYMP2-015 (AID 971); note: nearly all actives have a fitted effect of over 55% in size
Details: LYMP2-015 lymphoblastoid cell viability; series mostly up to 92.2 µM
Excerpt: NIH Chemical Genomics Center [NCGC]
NIH Molecular Libraries Screening Centers Network [MLSCN]
National Institutes of Environmental Health Sciences [NIEHS]
National Toxicology Program [NTP]
We have developed a 1536-well cell-based assay for quantitative high throughput screening (qHTS) against a number of cell lines to determine in vitro cytotoxicity of small molecules. This particular assay uses a human lymphoblastoid cell line (LYMP2-015) purchased from Coriell Institute for Medical Research.
NCGC Assay Protocol Summary:
The CellTiter-Glo luminescent cell viability assay (Promega) is a homogeneous method to measure the number of viable cells in culture. The end point readout of this assay is based on quantitation of intracellular ATP, an indicator of metabolic activity, using the luciferase reaction. Luciferase catalyzes the oxidation of beetle Luciferin to oxyluciferin and light in the presence of ATP. The luminescent signal is proportional to amount of ATP present.
Using the CellTiter-Glo luminescent cell viability assay, the amount of cellular ATP was measured in the lymphoblastoid cell line with complete culture medium following compound treatment for 24 hours. The assay was performed in opaque white Kalypsys 1536-well plates. In the screen, tetraoctylammonium bromide was used as positive control. Library compounds were measured for their ability to cause acute toxicity in the cell line, as reflected by a decrease in intracellular ATP levels, in a concentration-dependent manner. […] AC50 values were determined from concentration-response data modeled with the standard Hill equation.
qHTS protocol for CellTiter Glo lymphoblastoid cellular assay
[Step] [Parameter] [Value] [Description]
1. Reagent; 5 uL; 2500 lymphoblastoid cells/well
2. Time; 5 hr; 37 C incubation
4. Controls; 23 nL; Tetraoctylammonium bromide 6.4pM to 92 uM
5. Time; 24 hr; 37 C incubation
6. Reagent; 5 uL; CellTiter Glo reagent
7. Time; 30 min; Room Temperature
8. Detection; Luminescence; Viewlux plate reader
Keywords: cell viability, cytotoxicity, lymphoblastoid cell line, luminescence, NTPHTS, NTPHTS_NCGC, NIEHS, DSSTox, MLSMR, MLSCN, NIH Roadmap, qHTS, NCGC
With CCCCC(=O)N(C)C the Potency was “inactive”. In the case of CC(C=O)Cc1ccc(C(C)(C)C)cc1 (stereo not given), the Potency is reported as “inactive”. In the case of O=C(O)c1cccc(Cl)c1Cl, the Potency is reported as “inactive”. In the case of CC(C)(C)c1ccc(OCC2CO2)cc1 (stereo not given), the Potency is reported as “inactive”. With CCOC(=O)OCC the Potency was “inactive”. With Clc1ccccn1 the Potency was “inactive”. In the case of CCOc1cccc(N)c1, the Potency is reported as “inactive”. With CC(C)Nc1ccccc1 the Potency was “inactive”. In the case of N#Cc1ccccc1, the Potency is reported as “inactive”. With CCNc1ccccc1 the Potency was “inactive”. With Cc1ccc(C)cc1 the Potency was “inactive”. For Cc1ccc(Cl)cc1N, the Potency was “inactive”. In the case of CCc1ccccc1, the Potency is reported as “inactive”. For Cc1ccc(C(=O)O)cc1, the Potency was “inactive”. For COc1ccc(N)c(C)c1, the Potency was “inactive”. With O=Cc1ccc(Cl)cc1 the Potency was “inactive”. With Cc1cccc(C)c1[N+](=O)[O-] the Potency was “inactive”. With O=C(O)c1ccc(C(=O)O)cc1 the Potency was “inactive”. For O=C(O)c1cc(Cl)cc(Cl)c1, the Potency was “inactive”. With C[C@@H]1CC2(OC3C[C@@]4(C)C5=CC[C@H]6C(C)(C)C(O[C@@H]7OC[C@@H](O)[C@H](O)[C@H]7O)CC[C@@]67C[C@@]57CC[C@]4(C)C31)OC(O)C1(C)OC21 (stereo not given in full) the Potency was “inactive”. With Clc1cc(Cl)cc(Cl)c1 the Potency was “inactive”. In the case of CN(C)CCCNCCCN, the Potency is reported as “inactive”. For CC1CCC2CC1C2(C)C (stereo not given), the Potency was “inactive”. In the case of O=C(Cl)c1c(Cl)cccc1Cl, the Potency is reported as “inactive”. In the case of CC(C)=CCC/C(C)=C/C=O, the Potency is reported as “inactive”. In the case of CNc1ccccc1, the Potency is reported as “inactive”. In the case of Cc1cc(C(=O)O)ccc1[N+](=O)[O-], the Potency is reported as “inactive”. For Nc1cccc(O)c1, the Potency was “inactive”. With CNC(=O)N(c1ccccc1)c1ccccc1 the Potency was “inactive”. With O=C(O)/C=C/C(=O)O the Potency was “inactive”. For O=C(O)c1cccc([N+](=O)[O-])c1, the Potency was “inactive”. With O=C(Cl)c1cccc([N+](=O)[O-])c1 the Potency was “inactive”. In the case of Cc1cc([N+](=O)[O-])ccc1N, the Potency is reported as “inactive”. In the case of Nc1cccc(N)c1, the Potency is reported as “inactive”. With O=C1C=CCCC1 the Potency was “inactive”. With CC/C=C1/OC(=O)c2ccccc21 the Potency was “inactive”. With C=CC(=O)NC(C)C the Potency was “inactive”. In the case of Nc1cc([N+](=O)[O-])ccc1C(=O)O, the Potency is reported as “inactive”. With c1ccc2c(c1)Oc1ccccc1S2 the Potency was “inactive”. For CC(C)=CCl, the Potency was “inactive”.
